# Source: ChEMBL document CHEMBL1157539, “Thousands of chemical starting points for antimalarial lead identification” (Nature, 2010)
# Test system: Plasmodium falciparum
# Assay: GSK_TCMDC: Inhibition of Plasmodium falciparum 3D7 in whole red blood cells, using parasite LDH activity as an index of growth. Test compounds present at 2uM
# Format: functional
row,SMILES,Inhibition [%]
1,O=CO.c1ccc(-c2ccc(CNCCCNc3nc4ccccc4[nH]3)cc2)cc1,95
2,Fc1ccccc1-c1cc(Nc2ccncc2)nc(-c2cccnc2)n1,100
3,CN(CC(=O)Nc1ccc(F)cc1)C(=O)c1ccc(-c2ccc(F)cc2)o1,89
4,CCc1cn2c3c(cc(C(=O)N[C@@H](Cc4ccccc4)[C@H](O)CNC(C)(C)c4cccc(OC)c4)cc13)N(C)S(=O)(=O)C2.O=CO,98
5,CN(/N=C/C=C/c1ccc(Cl)cc1)c1nc(NCCc2ccc(O)cc2)nc(N2CCNCC2)n1,92
6,Cc1cc(NCCC(=O)Nc2ccccc2)nc(NCc2ccccc2C)n1.O=C(O)C(F)(F)F,100
7,COc1ccc2[nH]c(C)cc(=NN=Cc3ccccc3F)c2c1,100
8,COc1cc(-c2nc(-c3ccccc3)c(-c3ccccc3)[nH]2)cc(OC)c1O,100
9,CC[C@H](C)CNC(=O)c1cccc(-c2cccc(CN3CCC(N4CCCC4)CC3)c2)n1.O=C(O)C(F)(F)F,100
10,CCCC(C)Nc1nc(C)cc(NCCC(=O)Nc2ccc(OC)cc2)n1.O=C(O)C(F)(F)F (stereo unspecified),97
11,Nc1c2ccccc2nc2cc(C(F)(F)F)ccc12,100
12,CCc1c[nH]c2c(N3CCCCC3=O)cc(C(=O)N[C@@H](Cc3ccccc3)[C@H](O)CNCc3cccc(OC)c3)cc12.O=CO,100
13,O=C(c1ccc(F)c2ccccc12)N1CCc2cc3nccc(N4CCN5CCC[C@H]5C4)c3cc21,90
14,Cc1ccc2nc(N(CCCn3ccnc3)C(=O)C=Cc3cccs3)sc2c1.Cl,100
15,COc1ccc(-c2onc(C(F)(F)F)c2-c2ccc(Br)cc2)c(O)c1,99
16,Cc1ccc(-n2c(Sc3ncnc4sccc34)nnc2N2CCCC2)cc1,99
17,CCCNC(=O)C1CCN(C(c2ccccc2)c2ccc(Cl)c(Cl)c2)CC1 (stereo unspecified),90
18,Cc1ccc(S(=O)(=O)N2CCCN(C(=O)c3cc(-c4ccccc4)[nH]n3)CC2)cc1,96

row,SMILES,Inhibition [%]
1,CCn1ccc2c(N3CCCCS3(=O)=O)cc(C(=O)N[C@@H](Cc3ccccc3)[C@H](O)CNC(C)(C)CCCC(C)C)cc21,96
2,O=C(O)C(F)(F)F.O=[N+]([O-])c1cccc(CNCC2CCN(CCc3ccccc3)CC2)c1,98
3,Nc1cc(-c2ccc3ccccc3c2)nc2ccccc12,99
4,Cc1cccc2nc(-c3ccc(-c4ccc(CN5CC(C)OC(C)C5)cc4)cc3)[nH]c12.O=C(O)C(F)(F)F (stereo unspecified),97
5,FC(F)(F)c1ccc2[nH]c(-c3ccc(-c4cccc(CNCC5CCCO5)c4)s3)nc2c1.O=C(O)C(F)(F)F (stereo unspecified),99
6,CC1=C(C(=O)Nc2cc3cn[nH]c3cc2F)C(c2ccc(Cl)c(NS(C)(=O)=O)c2)CC(=O)N1 (stereo unspecified),88
7,COc1ccc(-c2ccc([N+](=O)[O-])cc2C(=O)NCC(C)Oc2ccc(C(F)(F)F)cc2)cc1 (stereo unspecified),100
8,CCc1ccc(NC(=O)c2cccc(CN3CCCN(Cc4ccc(OC)cc4)CC3)c2)cc1.O=C(O)C(F)(F)F,97
9,CN1CCCC(CN2CCN(Cc3cccc(-c4cccc(-c5nc6ccccc6[nH]5)c4)c3)CC2)C1.O=C(O)C(F)(F)F (stereo unspecified),100
10,CCCNCc1ccc(-c2ccc(CN(C(=O)c3nn(-c4ccccc4)nc3C)C3CC3)cc2)nc1.O=C(O)C(F)(F)F,100
11,CCN1CCC(N(Cc2ccc(-c3ccc(C(F)(F)F)cc3)cc2)C(=O)CCCCn2c(CCc3cccc(F)c3F)nc(=O)c3ccccc32)CC1,90
12,CCCCNc1cc(NCCCC)c2c(n1)[nH]c1ccccc12,100
13,CC(C)CCN1CCC(Oc2ccc(NC(=O)c3ccccc3)cc2Cl)CC1.O=C(O)C(F)(F)F,87
14,O=C(O)C(F)(F)F.O=C1OC2(CN1CC1CCN(Cc3ccc(-n4ccnc4)cc3)C1)c1ccccc1-c1ccccc12 (stereo unspecified),96
15,COc1ccc(OC)c2c1CC1NCC2c2c(OC)ccc(OC)c21.Cl (stereo unspecified),99
16,CCCCCc1ccc(N2C(N)=NC(N)=NC2(C)C)cc1.Cl,95
17,CCNc1cc(-c2cccc(OC)c2)nc(Nc2ccc(F)cc2)n1,87
18,C[C@H](NC(=O)c1c(CN2CCC(NC(=O)CC(C)(C)C)CC2)c(-c2cccs2)nc2ccccc12)C1CCCCC1,91
